Measured values published in the supplement of paper PMC9135407.
Structures can show the parent of a compound that is named as a salt. Values without a mark were called inactive.

tested on: primary human hepatic stellate cells (donor 1); test: COL1A1 mRNA fold change vs DMSO (normalised to PSMB2); higher = more COL1A1 expression, active = hit call of the paper; details: 48 h
Description: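 Secondary qRT-PCR screen in primary human HSCs (donor 1), 384-well plates, with compounds dispensed in quadruplicate and incubated for 48 h. Cells-to-CT lysates were used for multiplexed TaqMan qPCR of ACTA2 or COL1A1 with PSMB2 as reference. Fold changes versus DMSO come from a linear model (Ct_gene ~ Ct_PSMB2 + plate + chemical). A hit is defined as COL1A1 and ACTA2 FC <0.5 (FDR <0.05) with PSMB2 between 0.2 and 2.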

Row | SMILES | COL1A1 mRNA fold change
1 | C[C@@H]1CN(CCCn2c3ccccc3c3ccccc32)C[C@H](C)N1 [Rimcazole dihydrochloride] (33.3333 µM) | 0.14
2 | CNCCCC12CCC(c3ccccc31)c1ccccc12 [Maprotiline hydrochloride] (33.3333 µM) | 0.0732 (active)
3 | CN1CCN(C2=Cc3ccccc3Oc3ccc(Cl)cc32)CC1 (33.3333 µM) | 0.416 (active)
4 | Cc1nc2ccc(-n3ncc(C(=O)c4cc5ccccc5[nH]4)c3N)cc2[nH]1 (33.3333 µM) | 0.562
5 | CNCc1ccc(-c2[nH]c3cc(F)cc4c3c2CCNC4=O)cc1 (33.3333 µM) | 0.83
6 | CN1CCN2c3ccccc3Cc3ccccc3C2C1 (stereo unspecified) [Mianserin hcl] (25.2333 µM) | 0.529
7 | C[C@H]1O[C@@H](O[C@H]2[C@@H](O)C[C@H](O[C@H]3[C@@H](O)C[C@H](O[C@H]4CC[C@@]5(C)[C@H](CC[C@@H]6[C@@H]5C[C@@H](O)[C@]5(C)[C@@H](C7=CC(=O)OC7)CC[C@]65O)C4)O[C@@H]3C)O[C@@H]2C)C[C@H](O)[C@@H]1O [Digoxin] (33.3333 µM) | 0.0679 (active)
8 | CN1CCC(NC(=O)c2cc(-c3c(O)cc(O)cc3Oc3ccc([N+](=O)[O-])cc3)on2)CC1 (33.3333 µM) | 1.15
9 | CCN(CC)CC#CCOC(=O)C(O)(c1ccccc1)C1CCCCC1 (stereo unspecified) [Oxybutynin chloride] (16.9333 µM) | 0.755
10 | CNCCCC1c2ccccc2C=Cc2ccccc21 [Protryptyline hydrochloride] (22.2333 µM) | 0.548
11 | CC1(C)CC(=O)c2c(C(F)(F)F)nn(-c3ccc(C(N)=O)c(N[C@H]4CC[C@H](OC(=O)CN)CC4)c3)c2C1 (33.3333 µM) | 0.807
